The record followed here is PubChem BioAssay (NCI).

This is part of a sample that, as a whole, favours compounds with a hit. Of some 83,000 tested, about 20% had one in any assay.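 How to read the values: 0–100, growth inhibition (40 = 60% inhibited); 0, no net growth; -100 to 0, cell death (-40 = 40% of starting cells died; -100 = all dead).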 Values without a mark were called inactive. Activity calls are given as the source filed them. How the source made its calls: active means growth percent below 10; inactive means the rest.

Common to all, as to test: NCI-60 one-dose screen, 48 h (100 = growth as untreated, 0 = no growth, -100 = all killed)
For experiment [1], the system named is SR leukemia. The note with it: 10 µM unless noted.
The test system of experiment [2] is RPMI-8226 leukemia. As to conditions: 10 µM unless noted.
The test system of experiment [3] is OVCAR-8 ovarian. As to conditions: 10 µM unless noted.
The subject of experiment [4] is OVCAR-5 ovarian. The note with it: 10 µM unless noted.
Experiment [5] has as its system OVCAR-4 ovarian. As to conditions: 10 µM unless noted.
The test system of experiment [6] is IGROV1 ovarian. The note with it: 10 µM unless noted.
Experiment [7] concerns OVCAR-3 ovarian. As to conditions: 10 µM unless noted.
The test system of experiment [8] is NCI/ADR-RES ovarian. As to conditions: 10 µM unless noted.
The test system of experiment [9] is T-47D breast. As to conditions: 10 µM unless noted.
The test system of experiment [10] is BT-549 breast. The note with it: 10 µM unless noted.
Experiment [11] has as its system MDA-MB-435 melanoma. As to conditions: 10 µM unless noted.
Experiment [12] concerns SW-620 colon. As to conditions: 10 µM unless noted.
The test system of experiment [13] is HCT-116 colon. As to conditions: 10 µM unless noted.
Experiment [14] deals with HCC-2998 colon. As to conditions: 10 µM.
The test system of experiment [15] is KM12 colon. As to conditions: 10 µM unless noted.
In experiment [16] the test system is SK-OV-3 ovarian. The note with it: 10 µM unless noted.
Experiment [17] has as its system HS 578T breast. The note with it: 10 µM.
Experiment [18] deals with MCF7 breast. The note with it: 10 µM unless noted.

Regarding `CCn1c(-c2nonc2N)nc2c(C#CC(C)(C)O)ncc(OC[C@H]3CCCNC3)c21`, the growth was 29.3% in experiment [1]; 91.7% in experiment [2]; 70.6% in [3]; 108% in experiment [4]; 68.5% in experiment [5]; 23.9% in experiment [6]. The growth was 41.3% in [7]; 95.6% in [8]; 66.7% in [9]; 49.6% in experiment [10]; 75.3% in experiment [11]; 46.1% in experiment [12]. Besides, the results for the growth in experiment [13], in experiment [14] and in experiment [15] were 44.5%, 81.4% and 35.9%, respectively.

Turning to `Cc1nn(-c2ccccc2)c2c1N=c1s/c(=C\c3cn(-c4ccccc4)nc3-c3ccc(Cl)cc3)c(=O)n1C(C)N2` (stereo unspecified), the growth in [1] was 123%; in experiment [2], 49%; in [4] it was 101%; in experiment [5], 93.2%; in experiment [16], 102%; in [7], 109%. Further, the growth is 87.8% in [17]; 97.8% in experiment [8]; 103% in experiment [9]; 105% in experiment [10]; 88.6% in [11]; 103% in experiment [12]. In addition, the figures for the growth in experiment [18], in [13] and in [15] were 90.6%, 75.2% and 91.8%, respectively.

`O=CC(OC(=O)c1ccccc1)C(OC(=O)c1ccccc1)C(COC(c1ccccc1)(c1ccccc1)c1ccccc1)OC(=O)c1ccccc1` (stereo unspecified): the growth in experiment [1] was -12.9% (active); in experiment [3] it was -17.6% (active); in [4], 61%; in experiment [5], 89.9%; in experiment [16], 98.8%; in [6], -38.5% (active). In addition, the growth in [7] was 21.4%; in experiment [17], 51.8%; in experiment [8], 92.8%; in [9], 25.6%; in experiment [10], 65.6%; in experiment [11] it was 45.7%. For the same molecule, the figures for the growth in [18] and in experiment [13] were 36.6% and 7.51% (active), respectively.

With `N#Cc1c(NC(=O)c2cccs2)[n+]([O-])c2ccc(F)cc2[n+]1[O-]`, the growth in experiment [1] is 77%; in experiment [2], 93.2%; in [3], 95.6%; in experiment [4], 108%; in experiment [5], 85.7%; in experiment [7], 98.3%. Besides, the growth was 111% in [8]; 76.9% in experiment [9]; 99.6% in experiment [10]; 105% in experiment [11]; 74% in [12]; 86.5% in [18]. Further, the growth in [13] is 104%; in experiment [15] it was 92.2%.

For `CCOC(=O)c1sc(NC(=O)COc2ccc(/C=C3\Cc4ccc(Cl)cc4C3=O)cc2)nc1C`, the growth in experiment [1] was 103%; in experiment [2] it was 96.1%; in [4], 111%; in experiment [5], 112%; in experiment [16] it was 110%; in experiment [7] it was 113%. For the same molecule, the growth in [17] was 116%; in experiment [8], 93.9%; in [9], 92.9%; in [11], 105%; in [12], 123%; in experiment [18], 96.1%. The figures for the growth in [13] and in [15] were 92.9% and 112%, respectively.

For `CNC(=O)c1cc(Oc2ccc(NC(=O)Nc3cc(C(C)(C)C)nn3-c3ccc4ncccc4c3)c(F)c2)ccn1`, the growth in [1] was -8.95% (active); in experiment [2], 0.22% (active); in experiment [3] it was -30.2% (active); in experiment [4], -3.54% (active); in experiment [5], -13.6% (active); in [6], -20.2% (active). Also, the growth in [7] is 1.66% (active); in experiment [8], -23.1% (active); in [9], -17.7% (active); in experiment [11], -88% (active); in [12], -0.427% (active); in experiment [18] it was -6.46% (active). Besides, the growth in experiment [13] was -51.8% (active); in experiment [14], -31.5% (active); in experiment [15], -23.8% (active).

On to `CC1(O)CC(c2nc(-c3ccc4ccc(-c5ccccc5)nc4c3)c3c(N)nccn23)C1` (stereo unspecified), for which the growth was 33.9% in experiment [1]; 31.8% in experiment [2]; 39% in experiment [3]; 41.3% in experiment [4]; 33.1% in experiment [5]; 40.1% in experiment [6]. In addition, the growth in experiment [7] is 56.6%; in experiment [8], 41%; in experiment [9], 2.62% (active); in experiment [10] it was 19.5%; in [11], 36.3%; in [12], 35.4%. The growth in [18] was 14.5%; in [13], 35.3%; in experiment [15], 8.69% (active).

For `Nc1nc(=S)c2ncn(C3OC(COC(=O)c4ccc(Cl)cc4)C(OC(=O)c4ccc(Cl)cc4)C3OC(=O)c3ccc(Cl)cc3)c2[nH]1` (stereo unspecified), the growth in [1] was 72.8%; in experiment [3] it was 129%; in [4], 91.9%; in [5] it was 86.2%; in [16] it was 43.5%; in experiment [6] it was 93.5%. Also, the growth in [7] is 81%; in [17] it was -29% (active); in experiment [8] it was 103%; in experiment [9], 59.6%; in experiment [10], 113%; in experiment [11], 103%. Further, the results for the growth in experiment [12] and in [15] were 100% and 83.9%, respectively.

As for `CCc1ccc(C2=C(O)C(=O)C(c3ccc(CC)cc3)=C(O)C2=O)cc1`, the growth was -18.5% (active) in experiment [1]; -59% (active) in [3]; -0.569% (active) in [4]; -0.208% (active) in [5]; -36.3% (active) in experiment [6]; -47.2% (active) in [7]. The growth was -21.6% (active) in experiment [17]; -18.5% (active) in [8]; 7.67% (active) in experiment [9]; -23% (active) in experiment [10]; 3.73% (active) in [11]; 2.8% (active) in experiment [12]. Also, the growth in experiment [18] was 2.11% (active); in experiment [13], 1.12% (active); in experiment [15], -1.36% (active).

For the molecule `CS(=O)(=O)N1CCc2c(-c3cnc(N)nc3)nc(N3CCOCC3)nc21`, the growth in experiment [1] is 6.13% (active); in [2] it was 18.1%; in [3], 6.31% (active); in experiment [4], 4.76% (active); in [5] it was -5.74% (active); in experiment [6] it was -38.1% (active). Further, the growth in experiment [7] was 9.64% (active); in [8], 12.9%; in [9] it was -37.2% (active); in experiment [10], -7.63% (active); in experiment [11] it was 2.21% (active); in experiment [12] it was 24.3%. The growth in [18] was 6.89% (active); in experiment [13] it was 20.4%; in experiment [15], 8.03% (active).
